Screens deposited in PubChem by National Center for Advancing Translational Sciences (NCATS).
Rows were chosen to be rich in hits. Some 19% of all compounds tested hit in one or more screens of this group.
IL1B secr inh: blocks inflammasome-driven IL-1 beta release. THP-1 LPS/ATP IL-1B secretion, AlphaLISA, 16 h; hits give low values. activity change, % at 57.5 µM. 4.7% of 360,000 active. AID 743279; in the data active = activity change below about -50%; inconclusive = mostly about -30% to -49%; also: % is scaled to controls: 0 for no effect and ±100 for the full control effect
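Secreted IL-1B measured by AlphaLISA bead assay after 16 h compound exposure of THP-1 cells; compounds (final up to 57.5 uM) added 1 h before LPS (250 ng/mL) and ATP (1.25 mM) stimulation; lower signal means less secretion.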
TGFb inhibitor: inhibitors of TGF-b signaling; HepG2 CAGA-GFP TGF-b/SMAD3 reporter, GFP fluorescence, 18 h; TGF-beta stimulated, 500 pg/mL final; Potency, µM (series often up to 46.1 µM), for the others: at the highest dose activity, negative = inhibition, usual class: inhibitors; 1.2% of 410,000 active; also: potency is read from the fitted curve at half-maximal effect; % is scaled to controls: 0 for no effect and ±100 for the full control effect; nearly all actives have a fitted effect of over 65% in size
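HEPG2 CAGA-GFP, 1000 cells/well; 2 h settle, 37 C; cpd via pin tool; TGF-b 500 pg/mL final; 18 h, 37 C; GFP imaging ex488/em500-530; %Activity normalised to -TGF-b and +DMSO controls; CRC fit, curve class.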
TDP1 cell noCPT: qHTS for Inhibitors of human tyrosyl-DNA phosphodiesterase 1 (TDP1): qHTS in cells in absence of CPT. DT40 Tdp1-/- hTDP1 cells, no CPT, ATP luminescence, 48 h. Potency, µM (highest dose often 46.2 µM), for inactives: at the top dose activity change, negative = growth inhibition, most hits filed as inhibitors. 15% of 420,000 active. AID 686978, 2013; also: potency is read from the fitted curve at half-maximal effect; % is scaled to controls: 0 for no effect and ±100 for the full control effect; nearly all actives have a fitted effect of over 55% in size
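Compound effects on proliferation are scored in DT40 Tdp1-/-;hTDP1 cells in the absence of CPT. ATP levels (CellTiter-Glo luminescence) are recorded after a ≥48 hr, 37 °C incubation.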
DT40 TDP1 CPT: DT40-hTDP1 cell growth loss with CPT; chicken DT40 Tdp1-/-;hTDP1 cells + 20 nM CPT, ATP luminescence, 48 h; Potency, µM (top dose mostly 46.2 µM), without a hit: at the highest dose activity change, negative = growth inhibition, actives largely listed as inhibitors; AID 686979; 12% of 420,000 active; also: potency is read from the fitted curve at half-maximal effect; % is scaled to controls: 0 for no effect and ±100 for the full control effect; nearly all actives have a fitted effect of over 55% in size
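Cell growth measured by CellTiter-Glo luminescence after a minimum 48 h, 37 C compound exposure with 20 nM CPT in Tdp1-knockout DT40 cells stably expressing hTDP1, seeded 400/well; qHTS titration format.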
HepG2 viability: kills HepG2 cells in TGF-b inhibitor counter-screen; HepG2 CAGA-GFP viability, ATP luminescence, 18 h; Potency, µM (top dose mostly 46.1 µM), without a hit: at the top dose activity change, negative = cytotoxicity, usual class: cytotoxic; 0.76% of 410,000 active; also: potency is read from the fitted curve at half-maximal effect
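CellTiter-Glo luminescence gave cytotoxicity after 18 hours at 37 degrees C. The cells were HepG2 CAGA-GFP in 1% FBS DMEM, stimulated with 500 pg/mL TGF-beta after compound addition. %Activity was normalised to no-cell wells (complete cell-killing) and DMSO (no toxicity), and curves were fitted and classified.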
TDP1 block: inhibitors of human tyrosyl-DNA phosphodiesterase TDP1 | Q9NUW8 | 0.28% of 350,000 active | recombinant TDP1, AlphaScreen DNA substrate cleavage | Potency, µM (series often up to 130 µM), for the others: at the highest dose activity change, negative = inhibition, actives largely listed as inhibitors; also: potency is read from the fitted curve at half-maximal effect; % is scaled to controls: 0 for no effect and ±100 for the full control effect; nearly all actives have a fitted effect of over 40% in size
Target sequence (Q9NUW8 whole entry, looked up): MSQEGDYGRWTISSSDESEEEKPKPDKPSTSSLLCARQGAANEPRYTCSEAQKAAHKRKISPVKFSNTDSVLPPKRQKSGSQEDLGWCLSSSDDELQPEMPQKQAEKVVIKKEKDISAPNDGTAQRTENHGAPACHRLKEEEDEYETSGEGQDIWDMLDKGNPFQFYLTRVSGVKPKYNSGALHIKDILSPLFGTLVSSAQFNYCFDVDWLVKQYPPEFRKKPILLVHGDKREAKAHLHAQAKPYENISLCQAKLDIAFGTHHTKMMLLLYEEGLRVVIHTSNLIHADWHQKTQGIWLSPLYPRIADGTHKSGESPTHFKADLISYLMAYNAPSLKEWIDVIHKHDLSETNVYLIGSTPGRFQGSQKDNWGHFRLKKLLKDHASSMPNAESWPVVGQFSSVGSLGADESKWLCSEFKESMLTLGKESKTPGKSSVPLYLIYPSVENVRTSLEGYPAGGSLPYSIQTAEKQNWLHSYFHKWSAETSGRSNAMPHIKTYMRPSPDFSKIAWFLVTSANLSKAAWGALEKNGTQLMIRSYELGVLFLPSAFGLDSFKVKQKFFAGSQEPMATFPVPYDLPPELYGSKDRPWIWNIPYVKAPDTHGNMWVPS
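Tdp1 1 nM final; 15 min RT w/ cpd; substrate 15 nM, 5 min; beads 10 ug/ml, 10 min; AlphaScreen read. Neg ctrl: no enzyme.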
* marks the source's active call; other numbers are inactive results. Unless noted, calls follow the shape of the dose curve; as a rule, active = well fitted curve in the direction sought with a large enough effect; inconclusive = small, poorly fitted or top-dose-only effect, or another doubt; inactive = no such curve, though single readings can be large; an effect the other way counts as inactive or inconclusive.

Screening O=C1CCCC2=C1C1(CCSCC1)N=C(Nc1nc3ccccc3o1)N2 returned TDP1 block 0%.
For CCOC(=O)N1CCN(C(=O)c2cn(CC)c3ccc(S(=O)(=O)N4CCCCC4)cc3c2=O)CC1 the results were IL1B secr inh -3, TGFb inhibitor 2%, TDP1 cell noCPT 9%, DT40 TDP1 CPT -13%, HepG2 viability 16% and TDP1 block 0%.
COC(=O)[C@]12CCCCC=C1N(CCC1=CCCCC1)C(=O)[C@H](CC(=O)N1CCN(C(=O)c3ccco3)CC1)C2 was read as IL1B secr inh -15, TDP1 cell noCPT 26µM* and DT40 TDP1 CPT inconclusive.
CCOC(=O)c1sc2nc3c(SCC(=O)O)cc(C(=O)c4ccccc4O)cn3c(=O)c2c1C was read as IL1B secr inh 15, TGFb inhibitor -2%, TDP1 cell noCPT 3%, DT40 TDP1 CPT 6%, HepG2 viability 4% and TDP1 block 3%.
Screening CC(=O)OCC#CCSc1nnc(-c2cccc(Br)c2)o1 returned TGFb inhibitor -10%, TDP1 cell noCPT -18%, DT40 TDP1 CPT -18%, HepG2 viability 1% and TDP1 block 3%.
COC(=O)[C@@H]1[C@@H](C#N)C2(c3ccccc3-c3ccccc32)N(c2ccc(Cl)cc2)N1C#N was read as IL1B secr inh inconclusive, TGFb inhibitor inconclusive, TDP1 cell noCPT 3.7µM*, DT40 TDP1 CPT 3.3µM*, HepG2 viability -68% and TDP1 block 8%.
Cc1ccc(C)c(N(C(=O)c2snc(C(N)=O)c2N)C(C(=O)NCC2CCCO2)c2ccc(C)o2)c1 (stereo not drawn) was read as IL1B secr inh -3, TGFb inhibitor inconclusive, TDP1 cell noCPT 10µM*, DT40 TDP1 CPT 16µM*, HepG2 viability -21% and TDP1 block 0%.
Screening Cc1cccc(N=C2NC(=O)/C(=C/C=C/c3ccco3)S2)c1 returned IL1B secr inh -10, TGFb inhibitor -22%, TDP1 cell noCPT 23µM*, DT40 TDP1 CPT 13µM*, HepG2 viability 2% and TDP1 block 3%.
`COCCN(CCOC)Cc1cc(=O)oc2cc(C)c(Cl)cc12` gave IL1B secr inh -3, TGFb inhibitor -3%, TDP1 cell noCPT inconclusive, DT40 TDP1 CPT -13% and HepG2 viability 4%.
Screening CCOC(=O)N1CCN(C(=O)CSc2nnc(-c3cc(OC)ccc3OC)o2)CC1 returned IL1B secr inh -1, TGFb inhibitor 8%, TDP1 cell noCPT 21µM*, DT40 TDP1 CPT 15µM*, HepG2 viability -10% and TDP1 block 0%.
Screening Cc1nc(Nc2ccccc2)sc1C(=O)Nc1ccccc1 returned IL1B secr inh -65*, TGFb inhibitor 2%, TDP1 cell noCPT inconclusive, DT40 TDP1 CPT 21µM*, HepG2 viability -30% and TDP1 block 6%.
Screening Cc1cc(C(=O)Cn2nnc(-c3ccc(Cl)cc3)n2)c(C)n1CC1CCCO1 (stereo not drawn) returned IL1B secr inh -71*, TGFb inhibitor inconclusive, TDP1 cell noCPT inconclusive, DT40 TDP1 CPT 12µM*, HepG2 viability -1% and TDP1 block 0%.
For O=C(COC(=O)CNS(=O)(=O)c1ccccc1)Nc1ccc(Cl)cn1 the results were IL1B secr inh 19, TGFb inhibitor 0%, TDP1 cell noCPT -1%, DT40 TDP1 CPT -1%, HepG2 viability 5% and TDP1 block -2%.
Screening CCN(CC)c1ccc(NC(=O)C2CCCC2)cc1 returned IL1B secr inh -12, TGFb inhibitor -12%, TDP1 cell noCPT inconclusive, DT40 TDP1 CPT inconclusive and HepG2 viability -6%.
